Activity calls are given as the source filed them. Calls follow the shape of the dose curve; as a rule, active = well fitted activation curve with a large enough effect; inconclusive = small, poorly fitted or top-dose-only effect; inactive = no such curve, though single readings can be large or run the other way.
assay: Confirmatory qHTS for Identification of Small Molecule Activators of Huntingtin-Antisense Promoter Activity; conditions: HEK293 HTT-AS promoter firefly luciferase reporter, 24 h; series mostly up to 57.5 µM; activity change, positive = activation: at the top concentration
Outline: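 Plated reporter HEK293 cells (24 h) received library compounds at up to 57.5 uM final or 50 uM PTC124, incubated 24 h at 37C; firefly luciferase luminescence was then recorded with Dual-Glo reagent.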

Activity change, positive = activation, inactive:
O=C(Nc1nnc(S(=O)(=O)N2CCc3ccccc32)s1)c1cccc(Cl)c1 -45.6%
COc1ccc(CCNC(=O)c2ccc3c(c2)CCN3S(=O)(=O)c2ccc(C)cc2)cc1OC -25.9%
Cc1ccc(Cl)cc1N1CCN(C(=O)C2CCN(S(=O)(=O)c3ccc4c(c3)oc(=O)n4C)CC2)CC1 -28%
CCc1ccc(CNC(=O)c2cc3cc(S(=O)(=O)N4CCCCC4)ccc3n2C)cc1 -28.2%
CCCCN1CC(c2nc3ccccc3n2CCCCOc2ccccc2C)CC1=O (stereo not drawn) -45.6%
CCCCOC(=O)c1ccc(NC(=O)c2sc3nc(C)cc(C)c3c2N)cc1 -52.3%
C#C[C@]1(O)CC[C@H]2[C@H]3CCc4cc(OC)ccc4[C@H]3CC[C@@]21C 13.8%
O=C(Nc1ccc(F)c(Cl)c1)c1cc(S(=O)(=O)N2CCCc3ccccc32)ccc1F 24.1%
CC(=O)c1ccc(N2CCN(c3ncnc4c3cnn4-c3cc(Cl)ccc3C)CC2)cc1 -49.9%
COc1ccc(N2CCN(Cc3nc4c(c(=O)n(C)c(=O)n4C)n3C(C)C)CC2)cc1 -94.2%
CN(C)S(=O)(=O)c1ccc(C(=O)NCCSc2c(-c3ccc(Cl)cc3)[nH]c3ccccc23)cc1 -31.7%
O=C(NCCc1csc(-c2ccc(F)cc2)n1)c1cccc(F)c1 -40%
COc1ccc(-c2nc(CNS(=O)(=O)c3ccc(F)cc3)cs2)cc1 -77.2%
Cn1c(NCCN(CCO)CCCc2ccc([N+](=O)[O-])cc2)cc(=O)n(C)c1=O -9.85%
CSc1ccc(CCNC(=O)c2ccc(CS(=O)(=O)c3ccc(Br)cc3)o2)cc1 -30.2%
Cc1ccccc1CNC(=O)c1ccc(-c2nc(CS(=O)(=O)c3ccccc3)c(C)o2)cc1 -41.5%
COc1ccc(OC)c(CCNC(=O)C(C)n2nc(C)c3c(C)n(-c4ccc(C)cc4)nc3c2=O)c1 (stereo not drawn) -82.6%
Cc1ccc(Nc2cc(C(=O)NC3CCCC3)c3ccccc3n2)cc1C -21.2%
Cc1nc(N2CCCC2)ncc1C(=O)Nc1ccc(OC(F)(F)F)cc1 -33.4%
COCCNc1nc2c(c(=O)n(C)c(=O)n2C)n1Cc1c(F)cccc1Cl -54.3%
O=C(CN1C(=O)C2(SCC(=O)N2c2cccc(Cl)c2)c2ccccc21)NCCc1ccccc1 (stereo not drawn) -24.2%
COc1ccc(S(=O)(=O)NCCc2cc3ccc(C)c(C)c3[nH]c2=O)cc1 -25.6%
COc1ccc(S(=O)(=O)Nc2cc3c(C(=O)OC(C)C)c(C)oc3c3ccccc23)cc1 -11.5%

— PubChem BioAssay AID1508622 (National Center for Advancing Translational Sciences (NCATS), 2021)
